Screens: PubChem, The Scripps Research Institute Molecular Screening Center
MITF inh: inhibitors of human MITF | O75030 | AlphaScreen MITF homodimerization, bead proximity signal | inhibition, % at 2.6 µM | actives 0.91% (n = 650,000); in the data active = inhibition above about 50%
Target sequence (O75030 whole entry, looked up): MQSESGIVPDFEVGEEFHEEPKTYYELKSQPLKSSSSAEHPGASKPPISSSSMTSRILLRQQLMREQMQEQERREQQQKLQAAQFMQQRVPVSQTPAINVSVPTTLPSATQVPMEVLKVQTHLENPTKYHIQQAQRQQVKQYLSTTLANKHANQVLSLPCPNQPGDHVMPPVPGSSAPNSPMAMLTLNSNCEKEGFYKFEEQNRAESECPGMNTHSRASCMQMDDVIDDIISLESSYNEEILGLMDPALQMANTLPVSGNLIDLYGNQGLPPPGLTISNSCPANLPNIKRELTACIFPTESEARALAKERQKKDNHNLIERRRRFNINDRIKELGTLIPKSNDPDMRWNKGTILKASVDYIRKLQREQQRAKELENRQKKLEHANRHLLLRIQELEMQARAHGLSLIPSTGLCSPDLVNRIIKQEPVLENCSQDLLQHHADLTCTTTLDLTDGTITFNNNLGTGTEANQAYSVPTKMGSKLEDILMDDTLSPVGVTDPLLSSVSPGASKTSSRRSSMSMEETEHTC
FBW7 act: human FBW7 E3 ligase activation, primary screen; AlphaScreen FBW7–phospho-cyclin E peptide binding, activator screen; normalized activity (activation), % at 26.1 µM; actives 0.13% (n = 650,000); AID 1259310; in the data active = normalized activity above about 1.9%;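 note: purified mutant Fbw7 with reduced substrate affinity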
TEAD-YAP inh: TEAD-YAP interaction inhibition | HEK-TIYL cells, TEAD-Gal4/YAP UAS-luciferase luminescence | inhibition, % at 9.12 µM | actives 1.4% (n = 640,000); in the data active = inhibition above about 32%
GPR151 ag: human GPR151 activation; Q8TDV0; PathHunter beta-arrestin GPR151 cells, luminescence; activation, % at 11.2 µM; actives 1% (n = 650,000); in the data active = activation above about 4.9%
MITF inh conf: confirmation of human MITF inhibitors | shares compounds with MITF inh | AlphaScreen MITF homodimerization, biotin/His-MITF beads | inhibition, % at 2.6 µM | actives 16% (n = 4,700) | AID 1259372;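 active = inhibition above a cutoff derived from the DMSO control wells, cut at about 28% in these data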;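 note: inhibitors lower the bead chemiluminescence by keeping MITF from dimerizing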
AlphaScreen intf2: optically interferes with AlphaScreen signal. inhibition, % at 2.6 µM. actives 7.6% (n = 4,700). shares compounds with MITF inh. LysRS AlphaScreen counterscreen, signal interference, triplicate;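 active = inhibition above a cutoff derived from the DMSO control wells, cut at about 30% in these data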
Large screens that a line does not name were inactive (follow-up assays come after a bar, where shown). Most compounds without a hit are left out; they make up all but 3.5% or so of the library.

c1ccc(CCCN2CCN(C3C4CC5CC(C4)CC3C5)CC2)cc1 (centres undefined)	MITF inh 70 | MITF inh conf inactive | AlphaScreen intf2 inactive
COc1ccc(CN2CCC(C(=O)NC(C)c3ccccc3)CC2)c(OC)c1 (centres undefined)	MITF inh 51 | MITF inh conf inactive | AlphaScreen intf2 inactive
N#C/C(=C/c1ccc(Cl)cc1)C(=O)Nc1sc2c(c1C(N)=O)CCCC2	none
COc1ccccc1CN1CCN(C(=O)c2ccncc2)CC1	MITF inh 65 | MITF inh conf inactive | AlphaScreen intf2 inactive
CC(C)(C)c1cc(Cl)ccc1OCCCN1CCNCC1	MITF inh 76.1 | MITF inh conf inactive | AlphaScreen intf2 inactive
COc1cccc(-c2cnn3ccc(Nc4cc(OC)c(OC)c(OC)c4)nc23)c1	none
CC(C)n1cnc2c(NCCN3CCOCC3)nc(Nc3nccc4ccccc34)nc21	none
Fc1ccc(CN2CCN(CC3CC=CCC3)CC2)cc1 (centres undefined)	MITF inh 65 | MITF inh conf inactive | AlphaScreen intf2 inactive
CCOc1cc(CN2CCN(Cc3cc(OC)ccc3OC)CC2)ccc1OC	MITF inh 58 | MITF inh conf inactive | AlphaScreen intf2 inactive
O=C(c1cnn(-c2ccccc2)n1)N1CCC(Cn2cnc3ccccc32)CC1	MITF inh 58 | MITF inh conf inactive | AlphaScreen intf2 inactive
COc1ccc(C2=NN3C(C2)c2cc(OC)ccc2OC3c2ccc(SC)cc2)cc1 (centres undefined)	none
COc1ccc2oc(-c3ccccc3)c(C(=O)O)c2c1	none
O=C(CC(NCc1ccccn1)C(=O)O)Nc1cc(Cl)ccc1Cl (centres undefined)	MITF inh 104 | MITF inh conf 75 | AlphaScreen intf2 100
CCCC(=O)Nc1ccc(NC(=O)c2cc(Br)cc(Br)c2I)cc1	none
CCN1CCN(CC(=O)N/N=C/c2ccccc2)CC1	MITF inh 70 | MITF inh conf inactive | AlphaScreen intf2 inactive
CN(Cc1ccccc1)C(=O)c1cc(S(=O)(=O)N2CCCC2)cn1C	none
COc1ccc(CN2CCN(C(=O)c3cccc(Cl)c3)CC2)c(OC)c1	MITF inh 54 | MITF inh conf inactive | AlphaScreen intf2 inactive
COc1cccc(/C(C)=N/NC(=O)c2cc(-c3ccncc3)nc3ccccc23)c1	TEAD-YAP inh 49
O=C(O)c1ccccc1C(=O)N1CCN(S(=O)(=O)c2cccc(C(F)(F)F)c2)CC1	none
COc1ccc(-c2cc(C(=O)N/N=C(\C)c3ccc(Cl)cc3)[nH]n2)cc1	none
O=C(N1CCC(Cc2ccccc2)CC1)C1(c2cccs2)CCOCC1	none
O=Cc1cn(CC(=O)NCc2ccccc2)c2ccccc12	none
COc1ccccc1N=c1sc(C(C)=O)c(C)n1CCCN1CCOCC1	none
CCCCCOC(=O)c1ccc(NC(=O)c2cccc([N+](=O)[O-])c2)cc1	none
CCOC(=O)Nc1ccc2c(c1)N(C(C)=O)c1ccccc1CC2	none
COc1ccc(CN2CCN(Cc3cccc(Cl)c3)CC2)cc1OC	MITF inh 82 | MITF inh conf inactive | AlphaScreen intf2 inactive
COCCCNCCCOc1ccc(C(C)C)c(C)c1	MITF inh 59 | MITF inh conf inactive | AlphaScreen intf2 inactive
COc1ccc(C2C(C(=O)Nc3ccc(C)cc3)=C(C)Nc3ncnn32)cc1OC (centres undefined)	MITF inh 69.4 | MITF inh conf inactive | AlphaScreen intf2 inactive
COc1ccc(C2C(C(=O)OC(C)C)=C(C)NC3=C2C(=O)CC(C)(C)C3)c(OC)c1OC (centres undefined)	none
N#Cc1c(NC(=O)c2cc3ccccc3oc2=O)sc2c1CCCCCC2	none
CCc1ccc(NC(=O)Cn2nnc(C(=O)OC)c2C(=O)OC)cc1	MITF inh 52 | MITF inh conf inactive | AlphaScreen intf2 inactive
C=CCNC(=O)CSc1nc(CCC)cc(=O)[nH]1	none
COc1ccc(C(=O)Nc2cc(-c3nc4cc(C)ccc4o3)ccc2Cl)cc1Br	MITF inh 59 | MITF inh conf inactive | AlphaScreen intf2 inactive
O=C(CNCCN1CCOCC1)Nc1ccc(N2CCCC2)cc1	MITF inh 73 | MITF inh conf 29 | AlphaScreen intf2 60
O=c1c(Cl)c(NC2CCCCC2)cnn1C12CC3CC(CC(C3)C1)C2	none
CC(=O)c1cccc(-c2cnc3c(NCC4CC4)nccn23)c1	none
CCCC(=O)N1CCN(c2ccc(NC(=O)c3ccc(Br)o3)cc2)CC1	TEAD-YAP inh 60
C=CCOc1ccc(C(=O)Nc2ccccc2C#N)cc1	none
CC(C)(C)c1cc(Cl)ccc1OCCN1CCNCC1	MITF inh 58.7 | MITF inh conf inactive | AlphaScreen intf2 inactive
COc1ccc(CN2CCN(Cc3ccc(Cl)cc3)CC2)cc1OC	MITF inh 74 | MITF inh conf inactive | AlphaScreen intf2 inactive
CC(NS(=O)(=O)c1ccc(F)cc1)C(=O)Nc1cccc(C(F)(F)F)c1 (centres undefined)	none
CCCc1ccc(-c2ccc(C(=O)Oc3ccc(F)cc3)cc2)nc1	none
CC1CCN(c2nc3c(c(=O)[nH]2)CCN(Cc2ccc4nccnc4c2)C3)CC1	none
CCOc1cccc(OCCOCCNC(C)(C)C)c1	MITF inh 66.6 | MITF inh conf inactive | AlphaScreen intf2 inactive
O=C1CCCN1CCCNc1nc(-c2cccs2)nc2c1ncn2Cc1ccc(C(F)(F)F)cc1	none
Cc1sc2ncn(CC(=O)NCC(=O)N3CCN(c4ccc(F)cc4)CC3)c(=O)c2c1C	MITF inh 68.2 | MITF inh conf inactive | AlphaScreen intf2 inactive
CCc1ccc(C(Nc2ccccn2)c2ccc3ccc(C)nc3c2O)cc1 (centres undefined)	none
CC1CCCCN1C(=O)C1CC(c2ccc(F)cc2)=NO1 (centres undefined)	none
O=[N+]([O-])c1ccc(CN2CCN(C3CCCC3)CC2)cc1	MITF inh 60.8 | MITF inh conf inactive | AlphaScreen intf2 inactive
CCN(CCN(C)C)Cc1cccc(OCc2ccccc2)c1	MITF inh 60.7 | MITF inh conf inactive | AlphaScreen intf2 inactive
COc1cccc(-n2cc(C(=O)NCCC(=O)Nc3nc4ccccc4s3)c3ccccc3c2=O)c1	none
Cc1ccc(C2=NN(S(C)(=O)=O)C(c3ccccc3F)C2)cc1 (centres undefined)	none
C=CCN(CC=C)S(=O)(=O)c1ccc(C(=O)Nc2sc3c(c2C(=O)OCC)CC(C)(C)NC3(C)C)cc1	none
C=CCc1cc(OC)ccc1OCCCCN1CCN(C)CC1	MITF inh 76.1 | MITF inh conf inactive | AlphaScreen intf2 inactive
COc1cccc(OC)c1OCCN(C)C	MITF inh 59 | MITF inh conf inactive | AlphaScreen intf2 inactive
CCOC(=O)c1ccc(-c2ccc(/C=C3/C(=O)NC(=O)N(Cc4ccco4)C3=O)o2)cc1	none
COc1ccc(CC(=O)Nc2ccccc2NC(C)=O)cc1	none
Cc1cc(NC(=O)c2ccc3c(c2)OCO3)no1	none
Cc1ccccc1N1C(=O)NC(=O)/C(=C\c2ccco2)C1=O	none
CC(C)(C)C1CC(C(=O)Oc2ccc(Br)cc2)CC(C(C)(C)C)C1 (centres undefined)	none
